The record followed here is the supplement of paper PMC9262897, “Low-cost anti-mycobacterial drug discovery using engineered E. coli” (Nature Communications, 2022).

Molecules are shown by their SMILES. Structures can show the parent of a compound that is named as a salt. ± gives the standard deviation of the averaged measurements.

In this experiment the test system is E. coli TESEC Mtb DapB. Put plainly: growth (OD600 after 10 h); higher = more growth (less inhibition). The note with it: arabinose induction (level): Low; compound 0.1 mM; raw OD600 reference: median of DMSO wells 0.227, cell-free background 0.041. As for the experimental part: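 TESEC E. coli strains in which the native enzyme is deleted and replaced by arabinose-inducible Mtb Asd, DapB, CysH or TrpD, each grown in its selective medium. Strains were screened against the Prestwick library at 0.1 mM and 1% DMSO in 384-well format at low and high arabinose induction. Growth is read as OD600 after 10 h in triplicate.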
As to `CC(C)(C)NCC(O)c1ccccc1Cl` (centres undefined) [Tulobuterol], the growth is 0.21 ± 0.016.

Take `Clc1ccc(C(OCCN2CCCCC2)c2ccccc2)cc1` (centres undefined) [Cloperastine hydrochloride]: the growth is 0.163 ± 0.0059.

`CN(C)C(=O)Oc1cc(OC(=O)N(C)C)cc(C(O)CNC(C)(C)C)c1` (centres undefined) [Bambuterol hydrochloride] registered a growth of 0.211 ± 0.025.

With `C[C@@H]1C[C@@H]([C@H](O)CC2CC(=O)NC(=O)C2)C(=O)[C@@H](C)C1` [Cycloheximide], the growth stood at 0.258 ± 0.027.

Compound `CC(Cc1ccc(O)cc1)NCC(O)c1cc(O)cc(O)c1` (centres undefined) [Fenoterol hydrobromide] displayed a growth of 0.235 ± 0.05.

Turning to `COc1ccc(CCN)cc1OC` [Homoveratrylamine], the growth was determined as 0.217 ± 0.054.

In turn, `C(#CCN1CCCC1)CN1CCCC1` [Tremorine dihydrochloride] registered a growth of 0.234 ± 0.059.

`O=C1CC[C@@]2(O)[C@H]3Cc4ccc(O)c5c4[C@@]2(CCN3CC2CC2)[C@H]1O5` [Naltrexone hydrochloride dihydrate] returned a growth of 0.219 ± 0.048.

Compound `C[N+]1(C)CCCC(OC(=O)C(O)(c2ccccc2)c2ccccc2)C1` (centres undefined) [Mepenzolate bromide] registered a growth of 0.226 ± 0.009.

In turn, `C1CCc2nnnn2CC1` [Pentylenetetrazole] gave a growth of 0.274 ± 0.11.

In the case of `CC(=O)NC1CCSC1=O` (racemic) [N-Acetyl-DL-homocysteine Thiolactone], the growth was 0.242 ± 0.019.

Compound `CNC(C)(C)Cc1ccccc1` [Mephentermine hemisulfate] yielded a growth of 0.221 ± 0.0061.

In turn, `N[C@@H]1C[C@H]1c1ccccc1` [Tranylcypromine hydrochloride] came in with a growth of 0.23 ± 0.012.

Consider `CC(NC(C)(C)C)C(=O)c1cccc(Cl)c1` (centres undefined) [Bupropion hydrochloride], for which the growth was 0.261 ± 0.086.
